Screens as filed in PubChem BioAssay.
The list is not random: actives were taken first. Their share in the collection is about 3.3%.
Efflux pump inh: blocks antifungal efflux pumps in multiplex yeast assay. S. cerevisiae Candida pump triplex, Nile Red efflux. inhibition, % at 10 µM. hit rate 0.44% among 330,000. AID 485275;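 active means plate passing quality check with inhibition over a set limit, or well fluorescence over plate mean plus 4 SD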;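 further: Nile Red retained in pooled yeast measured as flow cytometry median fluorescence; 0% = buffer negative control and 100% = Enniatin B positive control; higher means more Nile Red kept so more efflux inhibition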
PHOSPHO1 inh: PHOSPHO1 (human) inhibition; AID 1565; recombinant PHOSPHO1, absorbance phosphatase assay; inhibition, % at 13.3 µM; hit rate 1.1% among 290,000; Q8TCT1; in the data active means inhibition above about 60%
Target sequence (Q8TCT1 whole entry, looked up): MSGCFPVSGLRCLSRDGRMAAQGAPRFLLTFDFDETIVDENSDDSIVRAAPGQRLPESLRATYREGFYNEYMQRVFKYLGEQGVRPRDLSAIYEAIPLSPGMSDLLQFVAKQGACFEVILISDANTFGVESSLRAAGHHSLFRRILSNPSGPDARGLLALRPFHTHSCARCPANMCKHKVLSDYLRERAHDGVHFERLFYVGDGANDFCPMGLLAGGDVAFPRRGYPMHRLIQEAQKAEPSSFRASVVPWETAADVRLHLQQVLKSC
Cl transport mod: modulates chloride dependent transport by human KCC2; hit rate 2.2% among 190,000; AID 1456; KCC2 cells, thallium flux FluoZin-2 fluorescence; B-score of Tl+ flux slope (higher = more flux/activation; lower = inhibition) at 10 µM; Q9H2X9;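 active means thallium flux slope and its plate-corrected score both differing from the plate sample mean at a set confidence after two filtering rounds, in either direction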;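 further: slope of fluorescence scaled to starting intensity during 10 to 20 s after thallium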
H9c2 protect: modulators protecting cardiomyocytes from myocardial damage; H9c2 cardiomyocytes, H2O2 injury protection, ATPLite, 2 h; protection from H2O2 cell death, % at 20 µM; hit rate 0.63% among 360,000;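 active means compounds giving at least 50% protection of heart cells from peroxide-induced death in the single-dose screen, raw or plate-pattern-corrected value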;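 further: 0% = DMSO wells with peroxide and 100% = DMSO wells without peroxide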
Calb FLC: affects C. albicans growth with fluconazole; growth inhibition, % (concentration not given with the values); C. albicans CaCi-2 (fluconazole-resistant clinical isolate) + fluconazole, Alamar Blue growth, 48 h; AID 1979; hit rate 0.57% among 300,000;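 active means growth inhibition above about 58% in most replicates, limit read from the data, passing the limit was not always enough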;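 further: all wells also contain fluconazole at 8 µg/ml as a sub-toxic cotreatment; 0% = median of DMSO wells and 100% = median of geldanamycin control wells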
Yeast cmpd fluor: flagged as fluorescent in efflux inhibitor counter-screen. S. cerevisiae AD/pABC3, compound fluorescence, flow cytometry. AID 588517. hit rate 4% among 1,700. fluorescence ratio to DMSO, % at 10 µM. shares compounds with Efflux pump inh;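 active means fluorescence ratio to DMSO above its plate's cutoff, the plate mean ratio plus 5 SD, cut at about 210% in these data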;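 further: unstained yeast with no Nile Red so the signal is compound autofluorescence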
Mdr1 pump inh: blocks the Candida albicans Mdr1 efflux pump in yeast. AID 588518. inhibition, % at 10 µM. shares compounds with Efflux pump inh. S. cerevisiae AD/CaMDR1, Nile Red efflux, flow cytometry. hit rate 1% among 1,700; in the data active means inhibition above about 26%;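 further: 0% = DMSO vehicle and 100% = reference inhibitor; higher means more Nile Red retained so more efflux inhibition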
CaCdr2 efflux inh: Candida Cdr2 efflux pump inhibition; shares compounds with Efflux pump inh; S. cerevisiae AD/CaCDR2, Nile Red retention, flow cytometry; Nile Red retention ratio vs DMSO, % at 10 µM; hit rate 4% among 1,700; in the data active means Nile Red retention ratio vs DMSO above about 190%;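 further: higher ratio means more blocking of Cdr2 efflux of the dye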
Cdr1 pump inh: inhibitors of Candida albicans Cdr1 efflux pump | inhibition, % at 10 µM | AID 588522 | hit rate 1% among 1,700 | S. cerevisiae AD/CaCDR1, Nile Red efflux, flow cytometry | shares compounds with Efflux pump inh;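 active means inhibition above the screen-wide mean plus twice its standard deviation, cut at about 32% in these data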
* marks the source's active call; other numbers are inactive results; ? = inconclusive; · = no result shown.

SMILES | Efflux pump inh | PHOSPHO1 inh | Cl transport mod | H9c2 protect | Calb FLC | Yeast cmpd fluor | Mdr1 pump inh | CaCdr2 efflux inh | Cdr1 pump inh
O=C1CC(c2ccco2)Sc2ccccc2N1 (centres undefined) | 0 | 38 | · | 0 | 13 | 100 | 0 | 112 | 0
CCOC(=O)N1CCN(C(=O)COc2cccc3c2CCN(Cc2ccccc2F)C3=O)CC1 | 2.7* | 1 | -1.2 | 4 | 14 | 113 | 0 | 106 | 0
Oc1[nH]c2ccccc2c1/C=N/N1CCCCC1 | 6.7* | -9 | 0.66 | 1 | ? | 102 | 0 | 98 | 0
COc1ccc(NC(=O)CN2C(=O)NC(C)(Cc3ccc(OC)c(OC)c3)C2=O)cc1 (centres undefined) | · | · | · | 2 | · | · | · | · | ·
CCC(NC(=O)c1cc(COc2cncc(Cl)c2)on1)c1ccncc1 (centres undefined) | 0 | 3 | · | 0 | 2 | · | · | · | ·
COc1cccc(N2CCN(C(=O)Cn3c(=O)oc4ccccc43)CC2)c1 | 0 | 30 | · | 5 | 3 | · | · | · | ·
CCCOc1ccc(C(=O)NNC(=S)NC(=O)c2ccccc2[N+](=O)[O-])cc1 | 0 | 8 | · | 22 | -2 | · | · | · | ·
CC(C)(C)c1ccc(C(=O)CSc2nc3ccccc3c(=O)[nH]2)cc1 | 0 | 19 | 0.9 | -5 | 2 | · | · | · | ·
O=C(CN1CC(=O)Oc2ccccc21)OCC(=O)c1ccccc1 | 0 | 10 | 0.26 | 43 | -3 | · | · | · | ·
CCC(=O)N1CCC1(C)C(=O)NCc1ccccc1SC (centres undefined) | · | · | · | 3 | · | · | · | · | ·
CCc1noc(C)c1C(=O)Nc1nc2c(C)cc(C)cc2s1 | 0 | · | · | -7 | 8 | · | · | · | ·
NC(=O)c1nsc(C(=O)N(c2ccccc2)C(C(=O)NCc2ccc(F)cc2)c2ccco2)c1N (centres undefined) | 0.5* | -6 | · | 15 | 1 | 102 | 0 | 112 | 0
O=C(Nc1ccc(C2=NCCN2)cc1)c1ccc(C(=O)Nc2ccc(C3=NCCN3)cc2)c([N+](=O)[O-])c1 | 1.1* | 11 | -0.2 | -4 | 107* | 95 | 0 | 89 | 0
CCN(CC)c1ccc2cc(C(=O)Nc3cccnc3N3CCOCC3)c(=O)oc2c1 | · | -8 | · | · | · | · | · | · | ·
CCOc1cc(C(=O)OC(C)C(=O)Nc2ccc(S(N)(=O)=O)cc2)ccc1OCC(=O)N1CCOCC1 (centres undefined) | 0 | · | · | -6 | 3 | · | · | · | ·
O=C(Cc1ccc(Cl)cc1)NC(=S)Nc1ccccc1N1CCOCC1 | 1.4* | -4 | 2.7 | -6 | · | 112 | 0 | 102 | 0
Cc1ccc(C(=O)N2CCC3(CC2)Oc2ccc(Cl)cc2C(=O)C32CC(c3ccc(Cl)cc3)=NO2)s1 (centres undefined) | 0 | -3 | 0.53 | -2 | -6 | 98 | 0 | 112 | 0
COc1ccc(C(=O)NC(=S)Nc2ccc3[nH]c(=O)[nH]c3c2)c(OC)c1 | 0 | 47 | · | -7 | -5 | 108 | 0 | 106 | 0
C=CCNC(=O)CSc1nnc(-c2ccc(S(=O)(=O)N3CCCC3)cc2)n1C | 0 | 10 | · | -1 | · | · | · | · | ·
OC(COCc1ccc(Cl)cc1)CN1CCCCC1 (centres undefined) | 1.1* | 33 | · | 3 | -1 | 79 | 0 | 87 | 0
Cc1c(NC(=O)Cn2ccc([N+](=O)[O-])n2)c(=O)n(-c2ccccc2)n1C | 0.5* | 4 | · | 0 | -7 | 105 | 0 | 101 | 0
CCN(C(=O)COC(=O)c1cc(-c2ccc(C)o2)nc2ccccc12)C1CCS(=O)(=O)C1 (centres undefined) | 0 | 0 | 0.21 | -3 | 7 | · | · | · | ·
Cc1cccc(Nc2cc(=O)[nH]c(=O)[nH]2)c1 | 6.5* | 6 | 0.68 | 9 | -1 | 102 | 0 | 116 | 0
CN(C)c1ccc(-c2ccnc3c2CC(C)(C(=O)Nc2ccc(F)c(Cl)c2)O3)cc1 (centres undefined) | · | · | · | 3 | · | · | · | · | ·
Cc1[nH]n(-c2ccccc2)c(=O)c1C=Nc1cnc2ccccc2c1 | 0 | 19 | 2.5 | 18 | -2 | · | · | · | ·
SMILES | Efflux pump inh | PHOSPHO1 inh | Cl transport mod | H9c2 protect | Calb FLC | Yeast cmpd fluor | Mdr1 pump inh | CaCdr2 efflux inh | Cdr1 pump inh
N#C/C(=C/c1ccc(-c2ccc(S(N)(=O)=O)cc2)o1)c1nc2ccccc2s1 | 2.6* | -6 | -1.3 | 23 | · | 99 | 1 | 150 | 0
O=C(O)c1ccc(Cl)cc1Nc1nc2cc(Cl)ccc2o1 | 0 | 6 | · | -10 | 6 | · | · | · | ·
O=C(NC(=S)Nc1ccc2[nH]c(=O)[nH]c2c1)c1cncc(Br)c1 | 0.8* | -1 | -0.03 | 7 | 1 | 103 | 0 | 101 | 0
Cc1cccc2nc(CNC(=O)CC3C(=O)NCCN3Cc3cccc(F)c3)cn12 (centres undefined) | 0 | 22 | · | 0 | 7 | · | · | · | ·
CC(=O)n1cc(C2CC(=O)OC3=C2CC(=O)C(C)(C)C3)c2ccccc21 (centres undefined) | · | · | · | 21 | · | · | · | · | ·
O=C(CSc1ncccc1C(=O)O)NC12CC3CC(CC(C3)C1)C2 | 0.5* | 15 | -0.24 | 0 | 0 | 104 | 0 | 104 | 0
CC(C)(C)c1cc(C(c2cccnc2)N2CCN(CCO)CC2)cc(C(C)(C)C)c1O (centres undefined) | 0.4* | 23 | -0.12 | -18 | 7 | 90 | 0 | 87 | 0
O=C(NCC(F)(F)F)c1ccc(S(=O)(=O)Nc2ccccc2N2CCCC2)cc1 | 0 | · | · | -1 | · | · | · | · | ·
CC(=O)c1c(N2CCN(Cc3ccccc3)CC2)[nH]c(-c2ccccc2)nc1=S | 0.5* | -8 | 45* | -6 | 5 | 134 | 1 | 104 | 1
Cc1c(-c2cccc(Cl)c2)nc2ccccc2c1C(=O)OC/C(O)=C(\C#N)c1nc2ccccc2[nH]1 | 2.5* | 25 | -0.99 | 17 | 23 | 108 | 1 | 116 | 1
Cc1sc2ncnc(SC(C)C(=O)N3c4ccccc4Sc4ccccc43)c2c1C (centres undefined) | 15* | 3 | 2 | -5 | 0 | 103 | 0 | 83 | 0
CC(=O)c1ccc(NC(=O)c2ccc(NC(=O)c3ccco3)cc2)cc1 | 6.2* | 10 | · | -8 | -10 | 92 | 0 | 106 | 0
COc1cccc(-c2nnc(SC(C(=O)c3c[nH]c4ccccc34)c3ccccc3)n2C)c1 (centres undefined) | 0.8* | -9 | -0.94 | -6 | 3 | 103 | 0 | 104 | 0
Cc1ccc(-c2c[n+](CC(=O)Nc3ccccc3C)c3n2CCC3)cc1 | 0 | 37 | 1 | 2 | -25 | 103 | 0 | 92 | 0
CC(=O)Nc1ccc(NC(=O)Cc2ccc(F)cc2)cc1 | 1.1* | -24 | -0.18 | · | -1 | 112 | 0 | 106 | 0
CC(Oc1ccc([N+](=O)[O-])cc1Cl)C(=O)Nc1ccc(C(N)=O)cc1 (centres undefined) | 2.3* | 44 | -0.12 | -2 | -6 | 103 | 0 | 91 | 0
Cc1ccc(CC2CC(=O)N(Cc3ccco3)C2=O)cc1 (centres undefined) | 1.2* | -33 | · | 2 | 14 | 108 | 0 | 110 | 0
